Active and inactive are the calls of the source. The calls were made as follows: active = hit-call score of the fitted dose curve at least 0.9, where 1 is the maximum; inactive = score below 0.9.
Assay: ATG_PPRE_CIS: Attagene CIS-FACTORIAL HepG2 Assay for human Peroxisome Proliferator-activated Response Element (PPRE) (AID 2282958)
Settings: HepG2 PPRE cis-element reporter, Attagene transcription factor profiling; actives raise or lower the signal
Protocol: ATG_CIS is a cell-based, multiplexed-readout assay that uses HepG2, a human liver cell line, with measurements taken at 24 hours after chemical dosing in a 24-well plate.ATG_PPRE_CIS is one of 52 assay component(s) measured or calculated from the ATG_CIS assay. It is designed to make measurements of mRNA induction, a form of inducible reporter, as detected with fluorescence intensity signals by Reverse transcription polymerase chain reaction (RT-PCR) and Capillary electrophoresis technology.Data from the assay component ATG_PPRE_CIS was analyzed into 1 assay endpoint. This assay endpoint, ATG_PPRE_CIS, was analyzed with bidirectional fitting relative to DMSO as the negative control and baseline of activity. Using a type of inducible reporter, measures of mRNA for gain or loss-of-signal activity can be used to understand the reporter gene at the transcription factor-level as they relate to the gene PPARA and PPARD and PPARG. Furthermore, this assay endpoint can be referred to as a primary readout, because this assay has produced multiple assay endpoints where this one serves a reporter gene function. To generalize the intended target to other relatable targets, this assay endpoint is annotated to the nuclear receptor intended target family, where the subfamily is non-steroidal.
Human liver HepG2 cells are transiently transfected with multiple reporter transcription units (MRTUs) in 6-well plates using FuGene 6 reagent (Roche; 3 ml FuGene/1 mg DNA). The MRTU constructs are regulated by a cis-regulating element (promoter). […] A major difference between the CIS and TRANS system is that in CIS activities of endogenous TFs are measured, whereas the TRANS assay evaluates changes in activities of exogenous, chimeric NR-Gal4 proteins. […] At the end of 24 hour incubation, total RNA was isolated using TriZol reagent (Invitrogen). The isolated RNA is then reverse-transcribed using oligo(dT) primer and Mo-MLV reverse transcriptase (Invitrogen) with DNAse I (Ambion) treatment for 30 min. The one-tenth of the produced cDNA was amplified by PCR using Taq DNA polymerase (Invitrogen) and two reporter sequence-specific primers. The PCR products were fluorescently labeled by primer extension with 6-arboxyfluorescein (6-FAM) 5'-labeled reporter sequence-specific primer (2 min at 95 C, 20 s at 68 C and 10 min at 72 C) and these products were digested with 5U of HpaI (New England Biolabs) for 2h at 37 C. The fragments were purified using Qiaquick PCR columns (Qiagen), analyzed on an ABI 3130xL genetic analyzer (Applied Biosystems) with peak positions identified by using a set of X-rhodamine (ROX)-labeled MapMarker1000 molecular weight standards (BioVentures). The raw capillary electrophoresis data was processed using Attagraph software (Attagene).
In the case of `CCCCCCCCc1ccc(S(=O)(=O)O)cc1`, the outcome is reported as “inactive”.
With `CCCCCCCCCC(=O)OC` the outcome was “inactive”.
With `CCc1cc(Cc2cc(CC)cc(C(C)(C)C)c2O)c(O)c(C(C)(C)C)c1` the AC50 was 11.1 µM (active).
With `COC(=O)c1ccc([N+](=O)[O-])cc1` the outcome was “inactive”.
In the case of `CCC1CCCCC1`, the outcome is reported as “inactive”.
With `CC1(C)C2=CCCC(C)(C)[C@]23CC[C@H]1C3` the outcome was “inactive”.
For `Cc1cccc(Nc2ccccc2)c1`, the outcome was “inactive”.
For `CC(C)(C)C1=CC(=O)C(C(C)(C)C)=CC1=O`, the AC50 was 13.4 µM (active).
For `OCCCCC(O)CO` (stereo not given), the outcome was “inactive”.
For `CC/C=C\CC/C=C/CO`, the outcome was “inactive”.
For `COCCOC(=O)c1ccccc1C(=O)OCCOC`, the outcome was “inactive”.
With `CCCCCCC(O)CCCCCCCCCCC(=O)O` (stereo not given) the AC50 was 18 µM (active).
With `Cc1cc(=O)oc2cc(N(C)C)ccc12` the outcome was “inactive”.
In the case of `Cc1c(OCC(F)(F)F)ccnc1CS(=O)c1nc2ccccc2[nH]1` (stereo not given), the outcome is reported as “inactive”.
In the case of `NCCNc1cccc2ccccc12`, the AC50 is reported as 99.2 µM (active).
In the case of `CCCCC(CC)(CO)CO`, the outcome is reported as “inactive”.
For `CCCOC(=O)c1c(Cl)c(Cl)c(Cl)c(Cl)c1C(=O)OCCC`, the outcome was “inactive”.
In the case of `CCCCCC(C)=O`, the outcome is reported as “inactive”.
With `C=CCN(CC=C)CC=C` the outcome was “inactive”.
With `c1ccc2[nH]cnc2c1` the outcome was “inactive”.
In the case of `CC(C)(N=C=O)c1cccc(C(C)(C)N=C=O)c1`, the outcome is reported as “inactive”.
In the case of `CC(=O)Nc1ccc(C(=O)CCl)cc1`, the outcome is reported as “inactive”.
For `Cc1[nH]c(=O)c(C#N)cc1-c1ccncc1`, the outcome was “inactive”.
With `CN1C(=O)c2ccccc2C1=O` the outcome was “inactive”.
With `COc1ccc(N=Nc2cc(C)c(N=Nc3ccc(S(=O)(=O)O)cc3)cc2OC)cc1` the outcome was “inactive”.
With `CC=Cc1ccc(OCC)c(O)c1` the outcome was “inactive”.
With `OC[C@H]1O[C@@H](Oc2ccc(O)cc2)[C@H](O)[C@@H](O)[C@@H]1O` the outcome was “inactive”.
With `CCC(Cl)C(Cl)C(Cl)CC(Cl)C(Cl)C(C)Cl` (stereo not given) the outcome was “inactive”.
With `C=C(C)C(=O)OCCOC1CC2CC1C1C=CCC21` (stereo not given) the outcome was “inactive”.
With `C#CC(C)(O)CC(C)C` (stereo not given) the outcome was “inactive”.
For `CCOC(=O)C1OC1c1ccccc1` (stereo not given), the AC50 was 21.6 µM (active).
For `ON=C1CCCCC1`, the outcome was “inactive”.
In the case of `CC1CC(O)CC(C)(C)C1` (stereo not given), the outcome is reported as “inactive”.
With `[O-]n1ccccc1=S.[O-]n1ccccc1=S.[Zn+2]` the outcome was “inactive”.
In the case of `CCCCCCCC/C=C\CCCCCCCC(=O)OCC`, the outcome is reported as “inactive”.
For `Oc1ccc2cc(SSc3ccc4cc(O)ccc4c3)ccc2c1`, the AC50 was 160 µM (active).
With `CCN(CCC#N)c1ccc(N=Nc2ccc([N+](=O)[O-])cc2)cc1` the outcome was “inactive”.
For `CCCCCCCC(=O)OCCCCCC`, the outcome was “inactive”.
For `C=CCCC(=O)/C=C/C1C(C)=CCCC1(C)C` (stereo not given), the outcome was “inactive”.
For `CCCCOC(=O)CCCCCCCC(=O)OCCCC`, the outcome was “inactive”.
